We go through seven sequences from paper PMC7862700, “An all-to-all approach to the identification of sequence-specific readers for epigenetic DNA modifications on cytosine”.

Common to all, as to assay: DAPPL (digital affinity profiling via proximity ligation, sequencing); 10 mM Tris-HCl pH 7.5, 50 mM NaCl, 1 mM DTT, 4% glycerol, room temperature, 30 min; GST-TFs on glutathione beads, 16-mer random dsDNA library, 0.1% formaldehyde crosslink after washing; high values mean tight binding
What all share (conditions): protein: recombinant; tags: N-terminal GST; dsDNA, one strand shown

Test [1] has as its target T1, ERF (Homo sapiens, UniProt P50548 1-548).
T1 sequence: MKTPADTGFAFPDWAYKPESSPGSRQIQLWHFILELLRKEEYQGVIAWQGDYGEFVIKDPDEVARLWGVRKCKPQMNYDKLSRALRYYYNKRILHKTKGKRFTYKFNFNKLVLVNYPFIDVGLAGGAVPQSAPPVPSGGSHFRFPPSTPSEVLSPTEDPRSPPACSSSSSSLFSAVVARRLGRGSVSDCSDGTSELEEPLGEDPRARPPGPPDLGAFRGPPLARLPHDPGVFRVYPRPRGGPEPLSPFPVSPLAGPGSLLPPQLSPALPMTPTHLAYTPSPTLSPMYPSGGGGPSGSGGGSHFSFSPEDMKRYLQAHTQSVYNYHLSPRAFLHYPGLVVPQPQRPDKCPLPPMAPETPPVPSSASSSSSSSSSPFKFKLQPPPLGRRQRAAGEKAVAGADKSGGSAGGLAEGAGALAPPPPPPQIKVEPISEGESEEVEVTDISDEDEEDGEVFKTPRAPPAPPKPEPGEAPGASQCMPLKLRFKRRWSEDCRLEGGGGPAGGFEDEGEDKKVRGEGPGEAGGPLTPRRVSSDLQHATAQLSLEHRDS
The procedure, abridged: (§1)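 Human transcription factors carrying a GST fusion were produced in yeast, bound to glutathione beads, tagged with DNA barcodes and pooled together with a tag-only sample. Each pool was held with 200 nmole of a random double-stranded 16-mer DNA library in Tris/NaCl/DTT/glycerol buffer for 30 min at room temperature, then washed, crosslinked in 0.1% formaldehyde, proximity-ligated with BsaI/T4 ligase (1 h, 37 °C), PCR-amplified and sequenced on an Illumina NextSeq500. Binding signal is the read frequency of each hexamer for a given factor divided by its frequency in the tag-only sample.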

Test [2] concerns the target T2, ETV3L (Homo sapiens, UniProt Q6ZN32 1-361).
T2 sequence: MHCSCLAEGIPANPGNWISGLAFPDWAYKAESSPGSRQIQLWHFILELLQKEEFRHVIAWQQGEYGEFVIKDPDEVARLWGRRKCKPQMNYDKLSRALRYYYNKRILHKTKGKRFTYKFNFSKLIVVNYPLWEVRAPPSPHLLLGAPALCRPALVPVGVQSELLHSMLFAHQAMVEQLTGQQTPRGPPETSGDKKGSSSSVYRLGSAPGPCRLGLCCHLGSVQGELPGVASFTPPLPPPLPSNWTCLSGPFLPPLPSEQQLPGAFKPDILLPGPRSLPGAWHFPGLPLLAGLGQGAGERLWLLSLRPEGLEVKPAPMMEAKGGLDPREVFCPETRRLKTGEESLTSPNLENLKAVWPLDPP
A digest of the protocol: as §1

The target of test [3] is T3, ETS2 (Homo sapiens, UniProt P15036 1-469).
T3 sequence: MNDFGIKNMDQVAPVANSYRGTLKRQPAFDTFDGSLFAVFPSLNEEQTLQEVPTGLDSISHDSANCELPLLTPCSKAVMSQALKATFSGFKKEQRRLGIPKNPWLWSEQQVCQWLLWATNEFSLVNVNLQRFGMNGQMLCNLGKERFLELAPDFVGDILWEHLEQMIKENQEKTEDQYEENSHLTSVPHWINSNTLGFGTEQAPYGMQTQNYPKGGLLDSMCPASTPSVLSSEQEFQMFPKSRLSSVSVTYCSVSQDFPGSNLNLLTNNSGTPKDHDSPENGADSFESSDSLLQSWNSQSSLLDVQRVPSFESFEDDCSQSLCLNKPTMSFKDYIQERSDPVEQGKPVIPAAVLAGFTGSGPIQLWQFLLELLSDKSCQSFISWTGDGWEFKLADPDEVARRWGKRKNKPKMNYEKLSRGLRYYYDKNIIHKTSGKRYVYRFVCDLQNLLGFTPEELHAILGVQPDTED
A digest of the protocol: as §1

The target of test [4] is T4, SPDEF (Homo sapiens, UniProt O95238 1-335).
T4 sequence: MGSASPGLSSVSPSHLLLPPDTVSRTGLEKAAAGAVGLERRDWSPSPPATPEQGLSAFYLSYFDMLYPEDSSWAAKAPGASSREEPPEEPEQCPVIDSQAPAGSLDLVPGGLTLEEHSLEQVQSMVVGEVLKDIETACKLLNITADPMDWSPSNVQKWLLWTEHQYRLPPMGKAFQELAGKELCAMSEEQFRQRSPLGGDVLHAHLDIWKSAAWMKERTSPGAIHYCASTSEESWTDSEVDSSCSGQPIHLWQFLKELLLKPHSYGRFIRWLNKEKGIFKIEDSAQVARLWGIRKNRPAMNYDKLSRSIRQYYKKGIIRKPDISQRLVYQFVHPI
A digest of the protocol:
as §1

Test [5] deals with T5, ETV7 (Homo sapiens, UniProt Q9Y603 1-341).
T5 sequence: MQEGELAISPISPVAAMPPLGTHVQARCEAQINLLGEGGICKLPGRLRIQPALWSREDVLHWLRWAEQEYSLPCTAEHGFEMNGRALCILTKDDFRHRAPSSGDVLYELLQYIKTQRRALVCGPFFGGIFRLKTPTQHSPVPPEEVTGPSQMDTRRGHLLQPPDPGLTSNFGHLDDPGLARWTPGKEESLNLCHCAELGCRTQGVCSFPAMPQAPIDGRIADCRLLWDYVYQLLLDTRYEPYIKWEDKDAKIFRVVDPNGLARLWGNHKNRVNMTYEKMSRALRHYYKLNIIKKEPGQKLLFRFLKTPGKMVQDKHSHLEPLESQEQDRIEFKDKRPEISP
The procedure, abridged:
as §1

Test [6] addresses T6, ELF5 (Homo sapiens, UniProt Q9UKW6-2 1-255).
T6 sequence: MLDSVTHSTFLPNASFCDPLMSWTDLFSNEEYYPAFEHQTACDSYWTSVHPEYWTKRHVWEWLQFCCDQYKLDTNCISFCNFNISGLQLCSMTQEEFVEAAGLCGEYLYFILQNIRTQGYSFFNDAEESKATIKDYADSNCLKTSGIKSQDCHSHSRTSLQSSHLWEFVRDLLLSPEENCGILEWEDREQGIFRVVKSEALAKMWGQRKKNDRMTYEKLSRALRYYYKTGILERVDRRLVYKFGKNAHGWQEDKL
The procedure, abridged:
as §1

In test [7] the target is T7, ETV3 (Homo sapiens, UniProt P41162-2 1-143).
T7 sequence: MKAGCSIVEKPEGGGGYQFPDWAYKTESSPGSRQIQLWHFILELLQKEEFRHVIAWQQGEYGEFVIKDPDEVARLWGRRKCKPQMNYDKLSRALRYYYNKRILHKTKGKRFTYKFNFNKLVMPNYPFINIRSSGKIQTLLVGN
A digest of the protocol: as §1

The target in test [8] is ETV6 (Homo sapiens, UniProt P41212 1-452). The procedure, abridged: as §1
ETV6, sequence (P41212 whole entry): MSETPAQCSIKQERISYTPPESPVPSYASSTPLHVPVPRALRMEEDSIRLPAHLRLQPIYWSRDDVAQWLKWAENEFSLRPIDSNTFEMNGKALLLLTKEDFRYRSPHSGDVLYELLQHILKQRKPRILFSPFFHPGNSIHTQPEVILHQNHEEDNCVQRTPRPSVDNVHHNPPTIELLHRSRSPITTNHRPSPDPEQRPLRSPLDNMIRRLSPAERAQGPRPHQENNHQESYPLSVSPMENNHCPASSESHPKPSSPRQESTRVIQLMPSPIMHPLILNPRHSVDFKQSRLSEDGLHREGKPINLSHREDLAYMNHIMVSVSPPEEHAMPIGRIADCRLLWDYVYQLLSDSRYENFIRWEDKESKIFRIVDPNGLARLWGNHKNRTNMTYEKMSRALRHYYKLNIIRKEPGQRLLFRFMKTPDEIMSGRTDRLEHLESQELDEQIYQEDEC

In the case of CCGACC, the binding signal was 1.59 fold enrichment (6-mer frequency, TF over GST control) in test [1]; 1.67 fold enrichment (6-mer frequency, TF over GST control) in test [2]; 1.49 fold enrichment (6-mer frequency, TF over GST control) in test [3]; 1.54 fold enrichment (6-mer frequency, TF over GST control) in test [4]; 1.55 fold enrichment (6-mer frequency, TF over GST control) in test [5]; 1.48 fold enrichment (6-mer frequency, TF over GST control) in test [6]. Also, the binding signal in test [7] is 1.46 fold enrichment (6-mer frequency, TF over GST control); in test [8], 1.67 fold enrichment (6-mer frequency, TF over GST control).
For CTAATG, the binding signal was 1.2 fold enrichment (6-mer frequency, TF over GST control) in test [1]; 1.17 fold enrichment (6-mer frequency, TF over GST control) in test [2]; 1.25 fold enrichment (6-mer frequency, TF over GST control) in test [3]; 1.11 fold enrichment (6-mer frequency, TF over GST control) in test [4]; 1.3 fold enrichment (6-mer frequency, TF over GST control) in test [5]; 1.23 fold enrichment (6-mer frequency, TF over GST control) in test [6]. The binding signal in test [7] is 1.16 fold enrichment (6-mer frequency, TF over GST control); in test [8], 1.3 fold enrichment (6-mer frequency, TF over GST control).
As to GCCTTG, the binding signal in test [1] is 1.16 fold enrichment (6-mer frequency, TF over GST control); in test [2] it was 1.34 fold enrichment (6-mer frequency, TF over GST control); in test [3] it was 1.25 fold enrichment (6-mer frequency, TF over GST control); in test [4], 1.13 fold enrichment (6-mer frequency, TF over GST control); in test [5], 1.3 fold enrichment (6-mer frequency, TF over GST control); in test [6] it was 1.17 fold enrichment (6-mer frequency, TF over GST control). Moreover, the binding signal in test [7] is 1.14 fold enrichment (6-mer frequency, TF over GST control); in test [8], 1.16 fold enrichment (6-mer frequency, TF over GST control).
CTTCGT: the binding signal was 1.4 fold enrichment (6-mer frequency, TF over GST control) in test [1]; 1.32 fold enrichment (6-mer frequency, TF over GST control) in test [2]; 1.34 fold enrichment (6-mer frequency, TF over GST control) in test [3]; 1.25 fold enrichment (6-mer frequency, TF over GST control) in test [4]; 1.4 fold enrichment (6-mer frequency, TF over GST control) in test [5]; 1.3 fold enrichment (6-mer frequency, TF over GST control) in test [6]. The binding signal in test [7] is 1.31 fold enrichment (6-mer frequency, TF over GST control); in test [8], 1.31 fold enrichment (6-mer frequency, TF over GST control).
In the case of TTAAAA, the binding signal in test [1] is 1.3 fold enrichment (6-mer frequency, TF over GST control); in test [2] it was 1.27 fold enrichment (6-mer frequency, TF over GST control); in test [3], 1.17 fold enrichment (6-mer frequency, TF over GST control); in test [4] it was 1.15 fold enrichment (6-mer frequency, TF over GST control); in test [5] it was 1.26 fold enrichment (6-mer frequency, TF over GST control); in test [6], 1.11 fold enrichment (6-mer frequency, TF over GST control). For the same sequence, the binding signal in test [7] is 1.17 fold enrichment (6-mer frequency, TF over GST control); in test [8], 1.19 fold enrichment (6-mer frequency, TF over GST control).
With TGGCTA, the binding signal was 1.33 fold enrichment (6-mer frequency, TF over GST control) in test [1]; 1.21 fold enrichment (6-mer frequency, TF over GST control) in test [2]; 1.16 fold enrichment (6-mer frequency, TF over GST control) in test [3]; 1.28 fold enrichment (6-mer frequency, TF over GST control) in test [4]; 1.29 fold enrichment (6-mer frequency, TF over GST control) in test [5]; 1.14 fold enrichment (6-mer frequency, TF over GST control) in test [6]. The binding signal in test [7] was 1.18 fold enrichment (6-mer frequency, TF over GST control); in test [8], 1.28 fold enrichment (6-mer frequency, TF over GST control).
In the case of TTAATG, the binding signal in test [1] is 1.05 fold enrichment (6-mer frequency, TF over GST control); in test [2], 1.19 fold enrichment (6-mer frequency, TF over GST control); in test [3], 1.2 fold enrichment (6-mer frequency, TF over GST control); in test [4], 1.19 fold enrichment (6-mer frequency, TF over GST control); in test [5], 1.26 fold enrichment (6-mer frequency, TF over GST control); in test [6], 1.19 fold enrichment (6-mer frequency, TF over GST control). The binding signal is 1.21 fold enrichment (6-mer frequency, TF over GST control) in test [7] and 1.19 fold enrichment (6-mer frequency, TF over GST control) in test [8].
